# Measured values from PubChem BioAssay AID1159580 (chemical genetic matrix, 2015).
# Out of some 5,500 compounds screened, about 2,000 (36%) were called active. Inconclusive results (about 18%) are left out. The list shows a part of the results. A number with no mark means an inactive call. No stated cut-off is given here; in the data, active means normalized growth mostly below about 0.91 (no sharp cut-off); inconclusive means no clear call, values can overlap the other calls; inactive means mostly above about 0.92.
# Experiment: chemical genetic growth profiling, strain panel (AID 1159580);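 further: tested at 20 µM; growth read once vehicle control cultures reached saturation at 30 °C; 1 = growth at the plate median or of vehicle wells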
# Conditions: S. cerevisiae deletion strains, growth OD
smiles,measurement,setting,value
CC(=O)c1ccc(Cl)c(NS(=O)(=O)c2cc(Cl)c(Cl)cc2Cl)c1,normalized growth,"locus YAR019C, strain CDC15, stronger effect = lower value",0.906
same,normalized growth,"locus YBL105C, strain PKC1, stronger effect = lower value",0.925
same,normalized growth,"locus YBR135W, strain CKS1, stronger effect = lower value",0.91
same,normalized growth,"locus YBR136W, strain MEC1, stronger effect = lower value",0.914
same,normalized growth,"locus YBR160W, strain CDC28, stronger effect = lower value",0.886 (active)
same,normalized growth,"locus YDL017W, strain CDC7, stronger effect = lower value",0.925
same,normalized growth,"locus YDL028C, strain MPS1, stronger effect = lower value",0.89 (active)
same,normalized growth,"locus YDL101C, strain DUN1, stronger effect = lower value",0.95
same,normalized growth,"locus YDL108W, strain KIN28, stronger effect = lower value",0.905
same,normalized growth,"locus YDL132W, strain cdc53, stronger effect = lower value",0.9
same,normalized growth,"locus YDL214C, strain PRR2, stronger effect = lower value",0.868
same,normalized growth,"locus YDR052C, strain DBF4, stronger effect = lower value",0.933
same,normalized growth,"locus YDR054C, strain cdc34, stronger effect = lower value",0.909
same,normalized growth,"locus YDR226W, strain ADK1, stronger effect = lower value",0.897 (active)
same,normalized growth,"locus YDR477W, strain SNF1, stronger effect = lower value",0.799
same,normalized growth,"locus YER123W, strain YCK3, stronger effect = lower value",0.794
same,normalized growth,"locus YER133W, strain GLC7, stronger effect = lower value",0.875
same,normalized growth,"locus YFL009W, strain cdc4, stronger effect = lower value",0.881 (active)
same,normalized growth,"locus YFL029C, strain CAK1, stronger effect = lower value",0.898
same,normalized growth,"locus YFR003C, strain YPI1, stronger effect = lower value",0.917
same,normalized growth,"locus YFR019W, strain FAB1, stronger effect = lower value",0.881
same,normalized growth,"locus YFR028C, strain CDC14, stronger effect = lower value",0.895
same,normalized growth,"locus YGR040W, strain KSS1, stronger effect = lower value",0.805
same,normalized growth,"locus YGR052W, strain FMP48, stronger effect = lower value",0.781
same,normalized growth,"locus YGR092W, strain DBF2, stronger effect = lower value",0.631
same,normalized growth,"locus YHR030C, strain SLT2, stronger effect = lower value",0.317 (active)
same,normalized growth,"locus YHR079C, strain IRE1, stronger effect = lower value",0.697
same,normalized growth,"locus YHR082C, strain KSP1, stronger effect = lower value",0.735
same,normalized growth,"locus YHR205W, strain SCH9, stronger effect = lower value",0.801
same,normalized growth,"locus YIL147C, strain SLN1, stronger effect = lower value",0.904
same,normalized growth,"locus YJL095W, strain BCK1, stronger effect = lower value",0.636
same,normalized growth,"locus YJL128C, strain PBS2, stronger effect = lower value",0.835
same,normalized growth,"locus YJL157C, strain FAR1, stronger effect = lower value",0.877
same,normalized growth,"locus YJR016C, strain ILV3, stronger effect = lower value",0.921
same,normalized growth,"locus YJR066W, strain TOR1 (second series), stronger effect = lower value",0.811
same,normalized growth,"locus YJR066W, strain TOR1, stronger effect = lower value",0.719
same,normalized growth,"locus YKL048C, strain ELM1, stronger effect = lower value",0.843
same,normalized growth,"locus YKL067W, strain YNK1, stronger effect = lower value",0.864
same,normalized growth,"locus YKL101W, strain HSL1, stronger effect = lower value",0.814
same,normalized growth,"locus YKL193C, strain SDS22, stronger effect = lower value",0.906
same,normalized growth,"locus YKL203C, strain TOR2, stronger effect = lower value",0.905
same,normalized growth,"locus YLR113W, strain HOG1, stronger effect = lower value",0.648 (active)
same,normalized growth,"locus YLR133W, strain CKI1, stronger effect = lower value",0.865
same,normalized growth,"locus YLR403W, strain SFP1, stronger effect = lower value",0.826
same,normalized growth,"locus YML070W, strain DAK1, stronger effect = lower value",0.811
same,normalized growth,"locus YMR001C, strain CDC5, stronger effect = lower value",0.899
same,normalized growth,"locus YMR205C, strain PFK2 (second series), stronger effect = lower value",0.905
same,normalized growth,"locus YMR277W, strain FCP1, stronger effect = lower value",0.885
same,normalized growth,"locus YNL006W, strain LST8, stronger effect = lower value",0.925
same,normalized growth,"locus YNL020C, strain ARK1, stronger effect = lower value",0.829
same,normalized growth,"locus YNL161W, strain CBK1, stronger effect = lower value",0.921
same,normalized growth,"locus YNL183C, strain NPR1, stronger effect = lower value",0.819
same,normalized growth,"locus YNL207W, strain RIO2, stronger effect = lower value",0.906
same,normalized growth,"locus YNL222W, strain SSU72, stronger effect = lower value",0.884 (active)
same,normalized growth,"locus YNL307C, strain MCK1 (second series), stronger effect = lower value",0.786
same,normalized growth,"locus YOL078W, strain AVO1, stronger effect = lower value",0.9
same,normalized growth,"locus YOL136C, strain PFK27, stronger effect = lower value",0.789
same,normalized growth,"locus YOR061W, strain CKA2, stronger effect = lower value",0.744
same,normalized growth,"locus YOR119C, strain RIO1, stronger effect = lower value",0.832
same,normalized growth,"locus YOR231W, strain MKK1, stronger effect = lower value",0.704
same,normalized growth,"locus YOR329C, strain SCD5, stronger effect = lower value",0.923
same,normalized growth,"locus YPL031C, strain PHO85, stronger effect = lower value",0.788
same,normalized growth,"locus YPL153C, strain RAD53, stronger effect = lower value",0.768
same,normalized growth,"locus YPL204W, strain HRR25, stronger effect = lower value",0.763
same,normalized growth,"locus YPL209C, strain IPL1, stronger effect = lower value",0.916
same,normalized growth,"locus YPL256C, strain CLN2, stronger effect = lower value",0.664 (active)
same,normalized growth,"locus YPR025C, strain CCL1, stronger effect = lower value",0.912
same,normalized growth,"locus YPR106W, strain ISR1, stronger effect = lower value",0.904
same,normalized growth,"locus YPR111W, strain DBF20, stronger effect = lower value",0.858 (active)
same,normalized growth,"strain NNK1, stronger effect = lower value",0.894
same,normalized growth,"strain TSCII, stronger effect = lower value",0.898
